Our source for the Potency, activation and outcome values is PubChem BioAssay (NCATS).

The target in experiment [1] is Cytochrome P450 3A4 (Homo sapiens) (UniProt P08684). Description: qHTS Assay for Activators of Cytochrome P450 3A4 (AID 885; active means well fitted curve in the direction sought with a large enough effect; an effect the other way counts as inactive or inconclusive; further: nearly all actives have a fitted effect of over 65% in size). In a few lines: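 Human CYP3A4 (20 nM) with Luciferin-PPXE at 25 uM (its KM) in 200 mM KPO4; 10 min compound preincubation, then NADPH regeneration and 60 min reaction at RT. Luciferin read by luminescence; normalized to 57 uM ketoconazole full inhibition.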
For orientation: qHTS replaces the single test concentration by a dilution series.

The target in experiment [2] is DNA dC->dU-editing enzyme APOBEC-3G (Homo sapiens) (UniProt Q9HC16). Description: qHTS for inhibitors of Vif-A3G interactions: Validation (AID 588379; active means well fitted curve in the direction sought with a large enough effect; an effect the other way counts as inactive or inconclusive; further: 0% is about no effect). In a few lines: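 HeLa cells stably expressing Vif and A3G-eYFP, 700 cells/well, incubated overnight at 37 deg C, then exposed to compound overnight at 37 deg C. Inhibition of Vif-mediated degradation read as increased yellow fluorescence (Ex 488/Em 500-530) by laser-scanning cytometry.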

For experiment [3], the target named is Androgen receptor (Homo sapiens) (UniProt P10275). Description: qHTS assay for small molecule agonists of androgen receptor signaling (AID 588515; active means well fitted curve in the direction sought with a large enough effect in the signal ratio, with a control signal flat; the % refers to the signal ratio; further: on the % scale 0 is the no-effect control and ±100 the full control effect). The conditions noted are these: AR-UAS-bla HEK293, beta-lactamase ratio, agonist 16 h; activation: stronger effect = higher value. The essentials: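 EC50 and efficacy came from Hill fits of titrations (up to 92 uM) normalized to 30 nM R1881 as 100% and DMSO as 0%. Compound exposure was 16 h at 37 C on AR-UAS-bla HEK293 cells, with a 405/460/530 nm CCF4 fluorescence read.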

Experiment [4] shares this target. Put plainly: qHTS assay for small molecule antagonists of androgen receptor signaling (AID 588516; active means well fitted curve in the direction sought with a large enough effect in the signal ratio, with a control signal flat, not every such curve was filed as active; the % refers to the signal ratio; further: on the % scale 0 is the no-effect control and ±100 the full control effect). In a few lines: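 Antagonist-mode qHTS: inhibition of R1881 (10 nM)-driven beta-lactamase expression in GripTite HEK 293 cells is measured after 16 h; values are Hill-derived IC50s normalized between R1881 and DMSO wells.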
Experiment [5] addresses Bile acid receptor (Homo sapiens) (UniProt Q96RI1). Description: qHTS assay for small molecule antagonists of farnesoid X receptor signaling (AID 588526). Further: on the % scale 0 is the no-effect control and ±100 the full control effect. The essentials: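 Beta-lactamase reporter antagonist mode: HEK293T FXR-UAS-bla cells, titrated compound, CDCA stimulation, 16 h 37 C, CCF4 dye 2 h RT. Data normalized to CDCA 50 uM and DMSO; Hill-fit IC50.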
Experiment [6] has as its target Vitamin D3 receptor (Homo sapiens) (UniProt P11473). Description: qHTS assay for small molecule agonists of vitamin D receptor signaling (AID 588543).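 Further: 0% = DMSO basal and 100% = reference agonist control.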 The essentials: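 qHTS in agonist mode: compound titrations stimulate a VDR-driven β-lactamase reporter in HEK293T cells over 16 h at 37 °C. Response normalized to 50 nM 1α,25-dihydroxyvitamin D3 = 100%, DMSO = 0%; Hill fitting gives EC50 and maximal response.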

Experiment [7] concerns the target Retinoic acid receptor RXR-alpha (Homo sapiens) (UniProt P19793). Put plainly: qHTS assay for small molecule agonists of retinoid X receptor alpha signaling (AID 588544). Further: potency means the concentration at half of the fitted maximal effect.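 On activation: 0% = DMSO basal wells and 100% = reference agonist.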
Experiment [8] in a line: qHTS assay for small molecule activators of the nuclear factor-kappa B (NF-kB) signaling pathway (AID 651749; active means well fitted activation curve with a large enough effect in the signal ratio; the % refers to the signal ratio; further: series mostly up to about 77 µM; % of control where 0% means no effect). The conditions noted are these: NF-kB-bla ME-180 cells, beta-lactamase FRET ratio, 16 h; activation: stronger effect = higher value. In a few lines:
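Stably transfected ME-180 line; NF-kB response element upstream of beta-lactamase. Treatment: compound or DMSO, 16 hr. Detection: fluorescent FRET substrate.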

In experiment [9] the target is Glucocorticoid receptor (Homo sapiens) (UniProt P04150). Description: qHTS assay for small molecule antagonists of glucocorticoid receptor signaling (AID 588533; active means well fitted inhibition curve with a large enough effect in the signal ratio, with a control signal flat, not every such curve was filed as active; the % refers to the signal ratio;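 further: cells stimulated with 2 nM dexamethasone as agonist; on the % scale 0 is the no-effect control and ±100 the full control effect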). In a few lines:
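Antagonist-mode qHTS: compound titrations added to GRE-bla HeLa cells, then dexamethasone 2 nM final; 18 h, 37 C. CCF4 FRET fluorescence normalized to dexamethasone and DMSO; IC50 from Hill fit.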

For experiment [10], the target named is Peroxisome proliferator-activated receptor gamma (Homo sapiens) (UniProt P37231). Description: qHTS assay for small molecule antagonists of peroxisome proliferator-activated receptor gamma signaling (AID 588537; active means well fitted inhibition curve with a large enough effect in the signal ratio, with a control signal flat, not every such curve was filed as active; the % refers to the signal ratio;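 further: reporter cells co-stimulated with 50 nM rosiglitazone agonist during compound treatment; % of control where 0% means no effect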). In a few lines: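 Inhibitors of agonist-stimulated UAS-bla reporter activity were sought in HEK293 cells; rosiglitazone (50 nM) defined full signal and DMSO baseline. Curves fitted to Hill model gave IC50 and efficacy.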

Experiment [11] addresses Vitamin D3 receptor (Homo sapiens) (UniProt P11473). Description: qHTS assay for small molecule antagonists of vitamin D receptor signaling (AID 588541). In a few lines:
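Antagonist-mode beta-lactamase reporter assay: HEK293T VDR-UAS-bla cells were exposed to titrated compound alongside 1-alpha,25-dihydroxyvitamin D3 at 3 nM final for 16 h. Values were normalized to the 50 nM agonist control and DMSO basal, with IC50 and efficacy from Hill equation fits.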

Experiment [12] can be described thus: qHTS assay for small molecule agonists of the antioxidant response element (ARE) signaling pathway (AID 651741; active means well fitted activation curve with a large enough effect in the signal ratio; the % refers to the signal ratio; further: potency means the concentration at half of the fitted maximal effect; on activation: % of control where 0% means no effect). In a few lines:
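Seeding 2,000 ARE-bla HepG2 cells per well preceded a 5 h incubation at 37 C/5% CO2 and a 16 h compound exposure at 37 C. Beta-lactamase reporter activity was then quantified by fluorescence after 2 h with LiveBLAzer B/G FRET substrate.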

SMILES strings stand for the structures. A number with no mark means an inactive call. Records with an inconclusive call do not appear. Calls of active or inactive are those of the source. Unless noted, the call rests on the fitted dose curve.

Sequence of Glucocorticoid receptor (Homo sapiens) (P04150 whole entry, looked up): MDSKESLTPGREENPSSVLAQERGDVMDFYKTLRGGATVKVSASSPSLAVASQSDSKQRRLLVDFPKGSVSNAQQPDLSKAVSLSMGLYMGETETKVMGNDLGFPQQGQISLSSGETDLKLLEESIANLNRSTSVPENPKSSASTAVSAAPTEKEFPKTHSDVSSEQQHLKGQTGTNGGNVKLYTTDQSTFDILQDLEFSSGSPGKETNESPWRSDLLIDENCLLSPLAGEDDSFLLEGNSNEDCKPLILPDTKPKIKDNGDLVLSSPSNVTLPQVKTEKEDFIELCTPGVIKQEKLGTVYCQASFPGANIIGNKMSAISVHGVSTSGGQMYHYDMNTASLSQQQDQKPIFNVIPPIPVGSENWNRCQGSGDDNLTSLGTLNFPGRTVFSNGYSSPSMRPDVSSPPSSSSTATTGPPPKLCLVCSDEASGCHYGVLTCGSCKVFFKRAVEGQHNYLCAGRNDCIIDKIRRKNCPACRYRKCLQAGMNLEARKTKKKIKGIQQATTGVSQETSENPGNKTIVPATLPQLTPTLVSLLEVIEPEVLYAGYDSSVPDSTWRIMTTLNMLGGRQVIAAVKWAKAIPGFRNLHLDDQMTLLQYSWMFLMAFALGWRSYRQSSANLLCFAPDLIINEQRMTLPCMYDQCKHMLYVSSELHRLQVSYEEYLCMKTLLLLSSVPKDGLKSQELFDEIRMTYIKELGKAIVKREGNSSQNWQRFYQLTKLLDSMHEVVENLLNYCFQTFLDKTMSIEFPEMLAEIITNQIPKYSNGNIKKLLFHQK
Sequence of Cytochrome P450 3A4 (Homo sapiens) (P08684 whole entry, looked up): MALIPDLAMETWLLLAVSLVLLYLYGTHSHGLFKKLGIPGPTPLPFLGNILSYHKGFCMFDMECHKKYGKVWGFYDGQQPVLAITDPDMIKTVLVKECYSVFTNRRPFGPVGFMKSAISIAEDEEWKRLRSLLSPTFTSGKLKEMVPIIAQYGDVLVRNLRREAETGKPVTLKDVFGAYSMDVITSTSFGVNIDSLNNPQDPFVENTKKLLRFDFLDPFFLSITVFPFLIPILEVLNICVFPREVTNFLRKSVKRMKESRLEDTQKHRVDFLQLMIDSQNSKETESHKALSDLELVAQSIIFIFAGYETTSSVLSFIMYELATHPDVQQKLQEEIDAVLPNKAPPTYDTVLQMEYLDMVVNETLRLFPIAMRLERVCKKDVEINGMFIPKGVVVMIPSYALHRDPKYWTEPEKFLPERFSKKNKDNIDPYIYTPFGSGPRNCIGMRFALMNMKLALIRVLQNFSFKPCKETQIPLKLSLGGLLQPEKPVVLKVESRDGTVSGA
Sequence of Peroxisome proliferator-activated receptor gamma (Homo sapiens) (P37231 whole entry, looked up): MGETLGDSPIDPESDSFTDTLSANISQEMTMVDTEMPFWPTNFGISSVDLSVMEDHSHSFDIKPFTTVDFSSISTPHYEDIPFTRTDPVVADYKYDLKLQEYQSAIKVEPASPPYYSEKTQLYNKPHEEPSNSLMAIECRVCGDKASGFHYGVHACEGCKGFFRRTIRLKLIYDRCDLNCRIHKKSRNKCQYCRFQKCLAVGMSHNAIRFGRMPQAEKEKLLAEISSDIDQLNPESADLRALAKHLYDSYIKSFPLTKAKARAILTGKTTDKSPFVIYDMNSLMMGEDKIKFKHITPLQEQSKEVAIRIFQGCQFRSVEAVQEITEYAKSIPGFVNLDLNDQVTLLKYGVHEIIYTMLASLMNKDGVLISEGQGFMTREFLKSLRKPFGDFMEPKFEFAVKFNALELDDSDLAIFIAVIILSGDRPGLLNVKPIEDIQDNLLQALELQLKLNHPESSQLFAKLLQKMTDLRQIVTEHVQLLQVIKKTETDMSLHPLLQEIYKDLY
Sequence of Androgen receptor (Homo sapiens) (P10275 whole entry, looked up): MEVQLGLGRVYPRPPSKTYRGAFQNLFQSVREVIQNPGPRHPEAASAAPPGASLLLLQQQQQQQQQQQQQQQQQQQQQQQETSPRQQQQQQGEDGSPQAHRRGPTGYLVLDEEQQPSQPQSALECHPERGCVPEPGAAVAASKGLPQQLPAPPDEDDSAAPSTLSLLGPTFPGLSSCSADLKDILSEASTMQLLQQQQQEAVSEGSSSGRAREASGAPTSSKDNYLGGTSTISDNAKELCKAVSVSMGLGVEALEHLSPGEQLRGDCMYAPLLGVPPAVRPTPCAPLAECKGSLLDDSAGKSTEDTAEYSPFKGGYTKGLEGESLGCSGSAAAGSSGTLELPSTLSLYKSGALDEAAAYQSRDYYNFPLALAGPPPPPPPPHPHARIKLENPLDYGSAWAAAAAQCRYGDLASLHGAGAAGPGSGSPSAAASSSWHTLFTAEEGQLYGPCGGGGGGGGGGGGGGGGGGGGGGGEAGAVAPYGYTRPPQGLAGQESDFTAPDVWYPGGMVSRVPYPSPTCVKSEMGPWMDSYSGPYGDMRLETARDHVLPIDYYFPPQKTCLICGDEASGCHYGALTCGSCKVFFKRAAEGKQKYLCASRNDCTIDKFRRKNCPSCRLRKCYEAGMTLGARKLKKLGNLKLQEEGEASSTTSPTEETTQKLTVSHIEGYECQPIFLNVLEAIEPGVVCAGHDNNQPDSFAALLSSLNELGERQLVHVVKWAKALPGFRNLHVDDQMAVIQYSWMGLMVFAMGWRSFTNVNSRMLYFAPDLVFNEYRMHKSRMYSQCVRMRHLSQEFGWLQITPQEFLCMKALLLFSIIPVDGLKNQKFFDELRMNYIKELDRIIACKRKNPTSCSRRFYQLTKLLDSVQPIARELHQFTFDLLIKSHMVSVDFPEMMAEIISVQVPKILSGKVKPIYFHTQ
Sequence of Retinoic acid receptor RXR-alpha (Homo sapiens) (P19793 whole entry, looked up): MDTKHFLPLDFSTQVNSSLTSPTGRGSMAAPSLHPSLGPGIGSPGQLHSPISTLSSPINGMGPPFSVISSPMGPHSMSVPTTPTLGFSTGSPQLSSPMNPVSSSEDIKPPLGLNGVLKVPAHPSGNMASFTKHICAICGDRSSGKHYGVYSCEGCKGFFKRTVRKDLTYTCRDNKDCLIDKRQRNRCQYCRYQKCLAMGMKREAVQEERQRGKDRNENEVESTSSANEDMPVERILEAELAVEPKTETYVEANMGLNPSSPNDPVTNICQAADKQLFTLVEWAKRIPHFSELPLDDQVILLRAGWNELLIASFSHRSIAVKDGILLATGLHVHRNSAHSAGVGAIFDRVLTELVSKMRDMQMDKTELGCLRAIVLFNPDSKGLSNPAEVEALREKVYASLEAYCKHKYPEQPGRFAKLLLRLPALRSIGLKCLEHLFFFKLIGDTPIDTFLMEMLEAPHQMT
Sequence of Bile acid receptor (Homo sapiens) (Q96RI1 whole entry, looked up): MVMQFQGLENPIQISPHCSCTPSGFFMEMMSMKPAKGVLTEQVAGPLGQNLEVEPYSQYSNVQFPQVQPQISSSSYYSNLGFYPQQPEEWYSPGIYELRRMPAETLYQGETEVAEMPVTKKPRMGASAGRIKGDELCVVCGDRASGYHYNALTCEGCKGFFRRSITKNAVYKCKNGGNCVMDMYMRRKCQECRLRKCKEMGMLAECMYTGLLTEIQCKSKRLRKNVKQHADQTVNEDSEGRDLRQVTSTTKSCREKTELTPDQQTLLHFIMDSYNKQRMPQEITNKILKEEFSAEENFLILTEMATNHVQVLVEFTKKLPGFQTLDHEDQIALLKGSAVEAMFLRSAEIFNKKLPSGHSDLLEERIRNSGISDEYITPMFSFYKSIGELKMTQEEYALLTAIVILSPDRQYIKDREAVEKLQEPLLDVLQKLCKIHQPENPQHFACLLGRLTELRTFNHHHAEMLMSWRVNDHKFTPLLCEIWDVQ
Sequence of DNA dC->dU-editing enzyme APOBEC-3G (Homo sapiens) (Q9HC16 whole entry, looked up): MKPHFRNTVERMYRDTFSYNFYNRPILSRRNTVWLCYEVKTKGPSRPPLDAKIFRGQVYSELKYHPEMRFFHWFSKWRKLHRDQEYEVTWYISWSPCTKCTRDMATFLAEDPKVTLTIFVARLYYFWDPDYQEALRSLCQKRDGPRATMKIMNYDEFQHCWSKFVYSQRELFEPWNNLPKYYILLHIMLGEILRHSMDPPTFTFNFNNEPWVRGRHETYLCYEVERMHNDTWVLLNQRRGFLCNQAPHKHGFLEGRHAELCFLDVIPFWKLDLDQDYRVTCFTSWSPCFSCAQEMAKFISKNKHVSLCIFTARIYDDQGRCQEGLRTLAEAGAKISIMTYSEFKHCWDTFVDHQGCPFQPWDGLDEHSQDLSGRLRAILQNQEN
Sequence of Vitamin D3 receptor (Homo sapiens) (P11473 whole entry, looked up): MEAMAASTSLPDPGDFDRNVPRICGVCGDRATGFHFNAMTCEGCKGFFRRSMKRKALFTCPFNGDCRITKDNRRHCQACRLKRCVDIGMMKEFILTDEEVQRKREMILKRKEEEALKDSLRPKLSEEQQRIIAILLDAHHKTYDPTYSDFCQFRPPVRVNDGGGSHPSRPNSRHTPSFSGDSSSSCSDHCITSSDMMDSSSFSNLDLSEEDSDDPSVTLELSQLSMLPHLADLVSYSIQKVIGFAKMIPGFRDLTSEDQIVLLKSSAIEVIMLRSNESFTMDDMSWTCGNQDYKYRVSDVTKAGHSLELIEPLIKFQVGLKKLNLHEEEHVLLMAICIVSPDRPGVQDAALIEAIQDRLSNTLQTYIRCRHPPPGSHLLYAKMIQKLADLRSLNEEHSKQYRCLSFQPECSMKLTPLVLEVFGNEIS

In the case of `Cc1cc(=O)cc2oc3cc(N)c(-c4c(C)cc(O)cc4O)c(C)c3nc1-2`, the Potency result in [1] and in experiment [2] was “inactive” each time.
Regarding `COc1ccc(C(=O)C2C3C4COC(O4)C(=O)C3C3C=Cc4ccccc4N32)c(OC)c1` (stereo unspecified), the Potency result in experiment [1] and in experiment [2] was “inactive” throughout.
For `CC(=O)c1c(O)c(C)c(O)c2c1OC1=CC(=O)C(C(C)=O)C(=O)[C@@]12C` (stereo partly specified), the Potency result in experiment [1] and in [2] was “inactive” each time.
With `CCCCCCCCCCCCCCCCCCN`, the activation in experiment [3] is -9.22%; in [8], 0.495%. Moreover, the result in experiment [4] and in experiment [6] was inactive. In addition, in experiment [5], the Potency result is “inactive”. In addition, the Potency in experiment [7] was 15.8 µM (active).
In the case of `CCCCOC(=O)c1ccccc1`, the activation in experiment [3] was 0.383%; in experiment [8] it was 0.836%. Besides, the outcome in [4] and in experiment [6] was inactive. Further, the Potency result in experiment [9], in experiment [10], in experiment [11], in [7] and in [12] was “inactive” in each case.
Regarding `Nc1cc(Cl)nc(C(=O)O)c1Cl`, the activation is 6.83% in experiment [3] and 0.121% in experiment [8]. Moreover, the result in [4] and in experiment [6] was inactive. Besides, the Potency entry in experiment [5], in experiment [10], in experiment [11] and in [12] was “inactive” each time.
As to `CCC/C(=N\OCC)C1=C(O)CC(O)(CC(C)S(=O)(=O)CC)CC1=O` (stereo unspecified), the activation in [3] is -4%; in experiment [8] it was -2.79%. In addition, the molecule was called inactive in experiment [4] and in [6]. Besides, the Potency result in experiment [5], in experiment [9], in [10], in experiment [11] and in experiment [7] was “inactive” in each case. Further, the Potency in experiment [12] was 54.5 µM (active).
Turning to `CC1(C)CC[C@]2(C(=O)O)CC[C@]3(C)C(=CCC4[C@@]5(C)CC[C@H](O)C(C)(C)C5[C@H](O)C[C@]43C)C2C1` (stereo partly specified), the Potency entry in experiment [1] and in experiment [2] was “inactive” each time.
With `C=CCCCCCCCCC=O`, the Potency entry in experiment [9], in experiment [11] and in experiment [7] was “inactive” throughout. In addition, the result in [6] was inactive. In experiment [8], the activation was -0.972%.
Take `O=C(OCCOCCOC(=O)c1ccccc1)c1ccccc1`: the Potency result in experiment [5], in experiment [10], in experiment [11] and in experiment [7] was “inactive” each time. The molecule was called inactive in experiment [6].
Take `C=C[Si](OCCOC)(OCCOC)OCCOC`: the Potency entry in [5], in [9], in experiment [7] and in experiment [12] was “inactive” in each case.
Consider `COC(=O)c1ccccc1C(=O)O`, for which the Potency entry in [9], in experiment [10], in [11], in [7] and in experiment [12] was “inactive” throughout. Moreover, the molecule was called inactive in experiment [6]. Besides, the activation in experiment [8] is -0.0496%.
As to `NCCCCCCCCCCCC(=O)O`, the call in experiment [4] and in experiment [6] was inactive. In addition, the Potency entry in experiment [5], in [9], in experiment [10], in experiment [11], in [7] and in experiment [12] was “inactive” in each case. Besides, the activation in experiment [8] is -0.832%.
Regarding `Cc1ccc(S(=O)(=O)N=C=O)cc1`, the Potency entry in [9], in [10], in experiment [7] and in [12] was “inactive” in each case. The molecule was classed as inactive in [6]. Further, in [8], the activation was -0.506%.
Regarding `CC(=O)/C=C/C1C(C)=CCCC1(C)C` (stereo unspecified), the Potency entry in [5], in experiment [10], in [11] and in experiment [12] was “inactive” each time. Besides, the call in experiment [6] was inactive.
On to `Cc1cc(C)c(N)c(Cl)c1`, for which the Potency entry in [9], in experiment [10], in experiment [11] and in experiment [12] was “inactive” throughout. The molecule was classed as inactive in experiment [6].
For `CC(C)c1cccc(C(C)C)c1`, the Potency entry in experiment [5], in experiment [11], in [7] and in experiment [12] was “inactive” throughout. Besides, the activation in [8] is -0.667%.
`C=CC(=O)OCC[N+](C)(C)C`: the Potency result in experiment [5], in experiment [10], in [11], in experiment [7] and in experiment [12] was “inactive” in each case. In addition, the outcome in experiment [6] was inactive.
As for `OCCOCCOCCOCCO`, the Potency result in experiment [9], in experiment [11], in experiment [7] and in [12] was “inactive” throughout. Besides, the molecule was classed as inactive in experiment [6].
With `CCCCCCCCCCCO`, the Potency result in experiment [5], in [11] and in experiment [7] was “inactive” in each case. Further, in experiment [6], the result was inactive. Further, in experiment [8], the activation is 0.0542%.
`c1ccc(OCCOc2ccccc2)cc1`: the Potency entry in [9], in experiment [10], in experiment [11] and in experiment [12] was “inactive” in each case. For the same molecule, the outcome in experiment [6] was inactive. The activation in experiment [8] was -1.28%.
Consider `CC(C)(C)c1cccc(C(C)(C)C)c1O`, for which the Potency result in [5], in experiment [10] and in experiment [12] was “inactive” in each case. In addition, in [8], the activation was -0.872%.
For the molecule `CC(C)C(=O)OCC(C)(C)C(O)C(C)C` (stereo unspecified), the Potency entry in experiment [5], in experiment [10], in experiment [7] and in experiment [12] was “inactive” throughout. The molecule was called inactive in experiment [6]. Moreover, the activation in [8] was -1.26%.
`Cn1c(=O)[nH]c(=O)n(C2CCCCC2)c1=O`: the molecule was called inactive in experiment [4] and in experiment [6]. The Potency entry in experiment [5], in experiment [11] and in experiment [7] was “inactive” each time. Besides, the activation in experiment [8] was -1.18%.
For the molecule `CCCCCC1CCC(=O)O1` (stereo unspecified), the Potency result in experiment [5], in experiment [9], in [11] and in experiment [7] was “inactive” each time. The result in experiment [6] was inactive. In addition, in experiment [8], the activation is -1.34%.
Turning to `C[Si]1(C)O[Si](C)(C)O[Si](C)(C)O[Si](C)(C)O[Si](C)(C)O1`, the Potency entry in [9], in [7] and in experiment [12] was “inactive” each time. For the same molecule, the call in experiment [6] was inactive. Besides, the activation in experiment [8] was -6.08%.
Consider `O=[N+]([O-])c1ccc2c(c1)Cc1ccccc1-2`, for which the Potency result in [9], in [10] and in [7] was “inactive” each time. Also, the activation in experiment [8] is -1.58%.
As to `CCCCOCCOCCOC(C)=O`, the Potency result in [9], in experiment [7] and in experiment [12] was “inactive” each time. The call in experiment [6] was inactive. In [8], the activation was -2.2%.
With `CC(C)OC(=O)c1ccccc1C(=O)OC(C)C`, the Potency entry in experiment [5], in [9], in experiment [10] and in [11] was “inactive” throughout. The outcome in [6] was inactive.
For the molecule `CCCCCCCCCCCCCO`, the Potency entry in experiment [9], in [10], in [11] and in experiment [7] was “inactive” throughout. The molecule was called inactive in experiment [6]. Further, the Potency in experiment [12] is 48.6 µM (active).
With `N[C@@H]1[C@@H](O)[C@H](O)[C@@H](CO)O[C@H]1O`, the activation in experiment [3] is 9.13%. Further, the result in [4] was inactive. For the same molecule, the Potency entry in experiment [10] and in experiment [7] was “inactive” each time.
Consider `CC1(C)CC(N)CC(C)(CN)C1` (stereo unspecified), for which the Potency result in experiment [9], in [7] and in [12] was “inactive” each time. Further, in [8], the activation was -0.653%.
Regarding `Nc1c(N=Nc2ccc(S(=O)(=O)CCOS(=O)(=O)O)cc2)c(S(=O)(=O)O)cc2cc(S(=O)(=O)O)c(N=Nc3ccc(S(=O)(=O)CCOS(=O)(=O)O)cc3)c(O)c12`, in experiment [3], the activation was 7.7%. Moreover, the Potency entry in experiment [5] and in [7] was “inactive” in each case. Also, the molecule was classed as inactive in experiment [6]. Moreover, the Potency in experiment [12] was 30.6 µM (active).
For the molecule `OC1CCCCCCCCCCC1`, the Potency result in experiment [9], in [10] and in experiment [12] was “inactive” in each case. Besides, the activation in experiment [8] was 0.918%.
Turning to `CCCCOCCOCCOC(=O)CCCCC(=O)OCCOCCOCCCC`, the Potency entry in experiment [5], in experiment [9] and in experiment [11] was “inactive” each time.
